Only a selection was taken, and hits are over-represented in it overall.
ST2 inh = IL1RL1 inhibition | Q01638 | AlphaLISA ST2-Fc/biotin-IL-33 interaction, 1 h | inhibition, % for hits at 17 µM | 2.3% of 78,000 active; in the data active means inhibition above about 30%
Target sequence (Q01638 whole entry, looked up): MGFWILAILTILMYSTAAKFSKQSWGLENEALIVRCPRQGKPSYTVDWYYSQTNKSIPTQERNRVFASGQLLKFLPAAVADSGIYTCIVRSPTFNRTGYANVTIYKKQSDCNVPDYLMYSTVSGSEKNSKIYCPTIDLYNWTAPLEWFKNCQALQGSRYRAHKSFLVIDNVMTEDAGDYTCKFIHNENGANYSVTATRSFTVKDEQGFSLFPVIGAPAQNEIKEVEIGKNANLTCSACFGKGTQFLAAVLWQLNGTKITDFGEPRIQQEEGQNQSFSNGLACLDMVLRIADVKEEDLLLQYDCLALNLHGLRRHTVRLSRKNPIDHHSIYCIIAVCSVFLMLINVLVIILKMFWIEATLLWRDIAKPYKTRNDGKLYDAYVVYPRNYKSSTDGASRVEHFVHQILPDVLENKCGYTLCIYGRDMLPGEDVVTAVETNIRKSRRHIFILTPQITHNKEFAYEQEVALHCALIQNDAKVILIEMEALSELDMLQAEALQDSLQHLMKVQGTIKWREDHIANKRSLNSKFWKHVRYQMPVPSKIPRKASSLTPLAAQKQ
An asterisk follows results filed as active; i = inactive; ! = a repeat was not active.

SMILES	ST2 inh
O=[N+]([O-])c1cccc(-c2ncnn2-c2ccc(Br)cc2F)c1	i
CC1CCN(Cc2cc([N+](=O)[O-])c(O)c3ncccc23)CC1	i
Brc1ccc2[nH]c3c(c2c1)CN(Cc1ccccc1)CC3	i
CN1C[C@@H](NC(=O)NCc2ccccc2)C[C@H]1c1nc(-c2ccc(Cl)cc2)no1	i
CCOc1ccccc1/C=C1\SC(N2CCN(C(C)=O)CC2)=NC1=O	i
COC(=O)c1c(C)nc2n(CCN3CCOCC3)c3ccccc3n12	i
CS(=O)(=O)N1CCc2cc(NC(=O)c3cccc(Br)c3)ccc21	i
CCNc1ncc(C(=O)NCC2(O)CCCNCC2)cn1 (stereo unspecified)	i
CCOc1ccc2nc(NC(=O)C3CCCCC3)sc2c1	i
Cc1ccc(-c2noc([C@@H]3C[C@H](NS(=O)(=O)c4ccc(C)cc4)CN3C)n2)cc1	i
CCOC(=O)Cn1c(=O)n(-c2ccc(C)c(C)c2)c2nc(-c3ccccc3F)nc(C(N)=O)c21	i
O=C1NC(=Nc2ccccc2)S/C1=C/c1ccc(F)c(Br)c1	43%*
CC1=C[C@@H](CNS(=O)(=O)c2cccc(C#N)c2)[C@H](C(C)C)C[C@H]1CC(=O)Nc1ccccn1	i
COc1ccc(C(=O)Nc2nc(-c3cc4ccccc4oc3=O)cs2)cc1OC	38%*
Cc1ccc(OCC(O)CN2CC(C)CC(C)C2)c(C)c1 (stereo unspecified)	i
CN1CCCc2c1[nH]c1ccccc1c2=O	i
Cc1cccc(NS(=O)(=O)c2c(C)noc2C)c1C	i
COc1ccc(C(=O)Nc2ccccc2C(=O)Nc2ccc(F)cc2)cc1	i
O=C(NCc1cnn2ccccc12)c1cccc(Cn2cccn2)c1	i
COc1ccc(Cn2cnc([N+](=O)[O-])c2)cc1Br	i
CCOc1ccc(C2C3=C(CCCC3=O)NC3=C2C(=O)c2ccccc23)cc1 (stereo unspecified)	36%*
O=C1C=C(c2cccs2)C[C@H](c2ccccc2)[C@H]1n1nnc([N+](=O)[O-])n1	41%*
COc1ccccc1NC(=O)C1=C(C)Nc2nc3ccccc3n2C1c1ccc(F)cc1 (stereo unspecified)	i
Cc1ccc2c3c(c(N)c(=O)[nH]c13)-c1ccccc1C2=O	51%*
COc1ccc(-c2csc(NC(=O)c3cc(=O)c4ccccc4o3)n2)cc1	i
SMILES	ST2 inh
Cc1cccc(C)c1Nc1c(-c2ccc(N(C)C)cc2)nc2cnccn12	i
COc1ccc2nc3oc(C(=O)Nc4ccc(F)cc4F)cc3cc2c1	i
CC1CCCC(C)N1CCCNC(=O)C1c2ccccc2C(=O)N1Cc1ccc2c(c1)OCO2 (stereo unspecified)	i
Cc1noc(C)c1CCC(=O)N1CCc2c([nH]c3ccccc23)C1CC(C)C (stereo unspecified)	i
N#CCC(=O)Nc1ncc(Cc2cccc(C(F)(F)F)c2)s1	i
CC1=NN(c2ccc(Cl)c(C(=O)O)c2)C(=O)/C1=C\c1ccc(-c2cccc([N+](=O)[O-])c2)o1	i
Cc1cc(CN2C(=O)C(=O)c3ccccc32)c(C)cc1CN1C(=O)C(=O)c2ccccc21	i
Cc1cccc(C)c1NC(=O)COc1ccc([N+](=O)[O-])cc1	i
CC(=O)c1cc(CN2CCc3onc(-c4ccc5c(c4)OCO5)c3C2)cs1	i
COc1ccc(-n2cc3c([N+](=O)[O-])cc([N+](=O)[O-])cc3n2)cc1	i
O=C1NC(=Nc2ccccc2)S/C1=C/c1cc(Br)ccc1O	36%*
CC(CCn1cccn1)NCc1n[nH]c2c1CCCCC2 (stereo unspecified)	i
Cc1ccc(N=C2NC(=O)CC(C(=O)Nc3ccccc3C(F)(F)F)S2)cc1 (stereo unspecified)	i
CN(C(=O)N1CCN(C(=O)N(C)c2ccccc2)CC1)c1ccccc1	i
O=C(O)c1cccc(Nc2nc(-c3cccs3)cs2)c1	i
CC(C)(C)CC(=O)Nc1ccc(Nc2ccccc2)cc1	33%*
COc1cc2c(cc1OC)CN(Cc1cccc(Cl)c1)CC2	i
CC1CCc2sc(NC(=O)c3sc4ccccc4c3Cl)c(C(N)=O)c2C1 (stereo unspecified)	i
Cn1c(=O)c2c(nc(N3CCOCC3)n2Cc2c(F)cccc2Cl)n(C)c1=O	37%*
Cc1ccc(F)cc1NC(=O)c1ccccc1C	i
O=C(c1ccc(O)cc1)c1c(O)cc(O)c([C@@H]2O[C@H](CO)[C@@H](O)[C@H](O)[C@H]2O)c1O	i
COc1cccc(C2CC(c3ccc(Br)cc3)=NN2C(=O)CCCC(=O)O)c1OC (stereo unspecified)	i
Cc1ccc(S(=O)(=O)Nc2ccc3oc4c(c3c2)C(=O)CCC4)c(C)c1	i
CC(C)c1ccc(NC(=O)c2ccc3c(c2)NC(=O)C2CCCCN32)cc1 (stereo unspecified)	99%*
O=C1NC(=Nc2ccccc2)S/C1=C/c1cc2c(cc1Br)OCO2	i
SMILES	ST2 inh
Cc1cccc(/C=C2\NC(=O)N(Cc3ccc(Cl)cc3)C2=O)c1	i
O=c1[nH]c(=O)c2nc3c(ccc4nsnc43)nc2[nH]1	i
COc1ccc(C[C@H](NC(=O)C2=C[C@@H](NC(=O)c3ccc(C)cc3)[C@@H](O)[C@H](O)C2)C(N)=O)cc1	i
COCCOC(=O)C1=C(C)NC2=C(C(=O)C(C(=O)OC)C(C)C2)C1c1cccc(OC)c1 (stereo unspecified)	i
COc1ccc(COC(=O)C2=C(C)NC(=O)NC2c2cccc(Oc3ccccc3)c2)cc1 (stereo unspecified)	i
O=C(c1cccc(Cl)c1)N(c1ccc(F)cc1)C1C=CS(=O)(=O)C1 (stereo unspecified)	i
O=C(NCC1CCCCC1)N1CCCC2(CCNC2)C1 (stereo unspecified)	i
CCOc1ccc(-n2c(=O)c3sccc3n(CC(=O)Nc3cc(C)[nH]n3)c2=O)cc1	i
Cc1cc([N+](=O)[O-])ccc1NC(=O)C(Cc1ccccc1)N1C(=O)c2ccccc2C1=O (stereo unspecified)	i
Brc1cccc(C2CC(c3ccccc3)Nc3ncnn32)c1 (stereo unspecified)	i
COc1cc(OC)c(-n2cc(-c3ccc(C)cc3)[nH]c2=O)cc1Cl	i
N#Cc1cc2[nH]c3ccccc3c2n(-c2ccc([N+](=O)[O-])cc2)c1=N	34%*!
COc1cc2oc(-c3ccccc3)cc(=O)c2c(O)c1OC	i
Cc1cc(S(=O)(=O)N2CCC(CO)(Cc3ccc(Cl)cc3)CC2)c(C)s1	i
CC12CCCCC1=NC(c1ccc([N+](=O)[O-])cc1)N2O (stereo unspecified)	i
CCn1cnc2cc(NCc3ccc(OC)c(OC)c3)ccc21	i
CN(C)c1ccc(C(=O)N[C@H]2C[C@@H](c3nc(-c4cccnc4)no3)N(C)C2)cc1	58%*
O=C(c1cccc(F)c1)N1CCN(c2ccc([N+](=O)[O-])c(NCc3ccccc3)c2)CC1	36%*
Oc1ccc(-c2[nH]ncc2Oc2ccccc2)c(O)c1O	51%*
CCn1cc2c(c1-c1ccc(OC)cc1)c(=O)n(C)c(=O)n2C	i
O=C(O)c1cc(-c2cccnc2)cc(S(=O)(=O)N2CCCCCC2)c1	i
CCC(=O)N1CCc2cc(Br)cc(S(=O)(=O)CCC(=O)NC(C)CC)c21 (stereo unspecified)	i
COc1cc(OC2OC(COC3OCC(O)(CO)C3O)C(O)C(O)C2O)c2c(-c3ccc(O)c(O)c3)cc(=O)oc2c1 (stereo unspecified)	33%*
CC(C)/C=C/C(=O)N1CCCC(N2CCN(c3cccc(C(F)(F)F)c3)CC2)C1 (stereo unspecified)	i
Cc1ccccc1OCCCCN1CCCCC1	i
Cn1cc(C(=O)NC2CCCCCC2)c2c3ccccc3n(C)c2c1=O	i
Nc1ccc(N2C(=O)c3ccccc3C2=O)c(Cl)c1	i
O=C(COc1ccccc1)Nc1ccc(Cl)cc1	i
CC(=O)Nc1ccccc1NC(=O)CCC1CCCCC1	i
CC(C)(C)c1ccc(/C=C/C(=O)NCc2cccnc2)cc1	i
